In PubChem BioAssay AID861 (The Scripps Research Institute Molecular Screening Center, 2007):
Screen size: about 200,000 compounds; about 360 (0.18%) were called active. No stated cut-off is given here; in the data, active means inhibition above about 25%; inactive means the rest. The list comes from a sample in which actives are over-represented; it also holds similar structures and randomly drawn compounds.

Molecular target: Toll-like receptor 4 (Homo sapiens) + Myeloid differentiation primary response protein MyD88 (Homo sapiens) (UniProt O00206+Q99836)
Sequence (O00206 whole entry, looked up): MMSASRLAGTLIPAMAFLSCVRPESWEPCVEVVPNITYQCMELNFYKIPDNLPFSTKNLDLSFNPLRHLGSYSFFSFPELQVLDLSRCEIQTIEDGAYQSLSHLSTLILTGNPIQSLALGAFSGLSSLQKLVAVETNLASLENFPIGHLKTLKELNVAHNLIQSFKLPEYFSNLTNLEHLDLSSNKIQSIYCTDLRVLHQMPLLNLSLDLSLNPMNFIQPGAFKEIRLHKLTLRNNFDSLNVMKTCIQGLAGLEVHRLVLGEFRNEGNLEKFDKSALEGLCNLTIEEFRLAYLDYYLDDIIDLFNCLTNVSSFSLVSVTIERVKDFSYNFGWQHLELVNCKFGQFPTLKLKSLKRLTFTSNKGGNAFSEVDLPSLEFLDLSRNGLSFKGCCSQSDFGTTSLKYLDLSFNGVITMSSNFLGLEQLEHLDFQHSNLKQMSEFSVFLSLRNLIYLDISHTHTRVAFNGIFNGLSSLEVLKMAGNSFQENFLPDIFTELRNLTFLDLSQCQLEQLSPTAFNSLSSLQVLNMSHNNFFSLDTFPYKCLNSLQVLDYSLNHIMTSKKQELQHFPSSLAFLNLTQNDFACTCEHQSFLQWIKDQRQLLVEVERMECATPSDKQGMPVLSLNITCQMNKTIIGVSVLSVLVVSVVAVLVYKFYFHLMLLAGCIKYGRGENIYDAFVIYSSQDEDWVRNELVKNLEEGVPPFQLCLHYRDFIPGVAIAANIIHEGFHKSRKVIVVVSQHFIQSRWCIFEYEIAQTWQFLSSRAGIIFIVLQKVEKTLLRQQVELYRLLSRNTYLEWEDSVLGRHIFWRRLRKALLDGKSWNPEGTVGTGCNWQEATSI
Sequence (Q99836 whole entry, looked up): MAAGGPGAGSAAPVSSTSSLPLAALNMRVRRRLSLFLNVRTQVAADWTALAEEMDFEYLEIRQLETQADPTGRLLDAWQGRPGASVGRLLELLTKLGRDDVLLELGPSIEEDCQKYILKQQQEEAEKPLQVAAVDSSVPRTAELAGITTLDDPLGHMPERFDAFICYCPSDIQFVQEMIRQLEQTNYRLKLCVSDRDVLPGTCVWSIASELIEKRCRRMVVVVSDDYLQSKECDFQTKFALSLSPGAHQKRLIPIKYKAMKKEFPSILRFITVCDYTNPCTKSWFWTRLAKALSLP
Assay: inhibitors of TLR4-MyD88 association in cells, primary screen, cell-based, HeLa CL3-4, BLA complementation, FRET ratio (AID 861);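 further: 0% = vehicle and 100% = reference inhibitor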
Details: HeLa CL3-4 TLR4/MyD88 BLA complementation, at 8.4 µM, active compounds read high

SMILES | inhibition
Fc1cccc2ncnc(OCc3ccccc3)c12 | -8.75% (inactive)
CC(=O)NCCc1nc2cc(NC(=O)c3ccccc3)ccc2n1C | -9.04% (inactive)
O=C(CCN1C(=O)c2ccncc2C1=O)Nc1cc(F)ccc1F | 1.62% (inactive)
N/C(=N/O)c1cccn1Cc1ccccc1[N+](=O)[O-] | -3.45% (inactive)
O=C(COC(=O)c1cc(-c2cccs2)nn1-c1ccccc1)Nc1cc([N+](=O)[O-])ccc1Cl | 7.72% (inactive)
COc1ccc(S(=O)(=O)N2CN(CCc3ccc(OC)c(OC)c3)c3nc4ccccc4nc32)cc1 | 3.83% (inactive)
N#CC1(NC(=O)COc2ccc3oc4ccccc4c3c2)CCCCC1 | -7.56% (inactive)
O=C(Cc1ccccc1)NCc1ccc(F)cc1 | -9.59% (inactive)
O=C(NCc1ccco1)c1ccc(NS(=O)(=O)c2cccc([N+](=O)[O-])c2)cc1 | 11.7% (inactive)
COCCCNC(=S)NNC(=O)C(O)(c1ccccc1)c1ccccc1 | 1.88% (inactive)
CCn1cc(-c2cc(C(=O)O)on2)c(C)n1 | 1.59% (inactive)
CCOC(=O)CSc1nc(C)cc2c1C(=O)OC2 | 8.27% (inactive)
CCC(C)(C)NC(=O)C(c1ccccn1)N(C(=O)c1csnn1)c1ccccc1 (configuration not stated) | 2% (inactive)
CC(=O)c1cc(C#N)c(N2CCCCC2)nc1C | 7.39% (inactive)
CC(Oc1ccc(Br)cc1Br)C(=O)NC1CCCC1 (configuration not stated) | -3.01% (inactive)
CCCCCCCCn1c2c(c(=N)c3c1CCC3)CCCC2 | 28.8% (active)
CCOC(=O)CCCN1CC(O)=C(c2nc3ccccc3s2)C1=N | -14.8% (inactive)
Cc1ccc(Nc2c(F)c(F)c(F)c(F)c2C(=O)O)c(C)c1 | -9.32% (inactive)
COc1cc(OC)cc(-c2nnc(N(C)C(=O)c3ccncc3)s2)c1 | 11.3% (inactive)

SMILES | inhibition
CCC(=O)NC(=Nc1nc2ccccc2s1)NC(=O)CC | -5.21% (inactive)
CCc1ccc2c(c1)C1(NN=C(c3ccccc3)S1)C(=O)N2 (configuration not stated) | 25.3% (active)
CCC1C(=O)c2ccccc2N(C)C1=O (configuration not stated) | 3.79% (inactive)
O=C(Nc1nnc(-c2ccco2)o1)c1ccc(S(=O)(=O)N2CCOCC2)cc1 | 9.33% (inactive)
CN(CCC1CCOCC1)Cc1cn[nH]c1-c1ccc(-c2ccccc2)cc1 | -6.36% (inactive)
CCCCN(C(=O)COc1ccc(NC(C)=O)cc1)C1CCS(=O)(=O)C1 (configuration not stated) | 5.19% (inactive)
COC(CNC(=O)Cn1ncc2ccsc2c1=O)OC | -15.6% (inactive)
CC(=O)Nc1ccc(S(=O)(=O)NC(C)C(=O)OCC(=O)NC2CCCC2)cc1 (configuration not stated) | -2.35% (inactive)
Cc1nc(Cl)c2oc3ccccc3c2n1 | 35.2% (active)
O=C1NC(=O)C2C1C(c1ccc([N+](=O)[O-])cc1)=NN2Cc1ccccc1 (configuration not stated) | 44.1% (active)
O=C(Nc1ccccc1Cl)/C(Cl)=C(\Cl)S(=O)c1ccccc1 (configuration not stated) | 27% (active)
O=C(NCC1CCCO1)C1CCN(C2CCN(C(=O)C3CCCCC3)CC2)CC1 (configuration not stated) | -1.44% (inactive)
O=C(OCC(=O)c1c[nH]c2ccccc12)c1cccc(O)c1 | -10% (inactive)
O=c1cnnc(Nc2ccccc2F)[nH]1 | 6.52% (inactive)
COc1cc(C(=S)NCc2ccccc2)cc(Br)c1O | -2.71% (inactive)
Cc1cc(/C=N/NC(=O)CC2(C)OCCO2)c(C)n1-c1ccc(Cl)c(Cl)c1 | -8.27% (inactive)
C=C(C)C1CC=C(C)/C(=N\NC(=O)CNc2ccccc2OC)C1 (configuration not stated) | 3.79% (inactive)
COc1ccc(C2CC(c3cccs3)=NN2c2ccc(F)cc2)cc1OC (configuration not stated) | 5.58% (inactive)
CC1CCN(C(=S)c2cccc(O)c2)CC1 | -6.27% (inactive)

SMILES | inhibition
Cc1cccc(C(=O)N2CCc3c([nH]c4ccccc34)C2CC(C)C)n1 (configuration not stated) | -16.4% (inactive)
Oc1ccccc1C=NC1CCCCC1N=Cc1ccccc1O (configuration not stated) | -2.31% (inactive)
CCCCCCOc1ccc(OC(=O)c2cccnc2)cc1 | -5.46% (inactive)
COc1ccc(F)c(-c2nc(CN3CCC(c4ccccc4)CC3)c(C)o2)c1 | -6.39% (inactive)
Cc1nc(N=C(N)N)nc2c(C)cccc12 | -6.85% (inactive)
Cc1ccc(NC(=O)c2ccccn2)cc1S(=O)(=O)N1CCOCC1 | -12.9% (inactive)
COc1cccc(OC)c1C(=O)Nc1ccc(Cc2ccncc2)cc1 | 13.9% (inactive)
CCCn1nnc(NC(=O)COc2ccc(CC)cc2)n1 | 9.27% (inactive)
C=CCN1C(=O)C(O)(CC(=O)c2ccccn2)c2ccccc21 (configuration not stated) | 0.55% (inactive)
CNc1nc(Nc2ccc(C)c(Cl)c2)nc(N)c1[N+](=O)[O-] | -5.76% (inactive)
CCN(CC(=O)NC1CCS(=O)(=O)C1)S(=O)(=O)c1ccccc1 (configuration not stated) | 1.44% (inactive)
COC(=O)/C(=C1\Oc2ccc(C(C)(C)C)cc2S1)C(F)(F)F | 6.06% (inactive)
CCOC(=O)c1c(N)sc(C(C)=O)c1C | 1.12% (inactive)
Cc1cccc(COc2ccccc2/C=N/Nc2ccc([N+](=O)[O-])cc2)c1 | 28.7% (active)
Cc1ccc(Oc2cc(NC(=O)CCCn3nc(C)c([N+](=O)[O-])c3C)cc([N+](=O)[O-])c2)cc1 | -10.9% (inactive)
CC(=O)C1C(c2ccc(Cl)cc2)c2c(n[nH]c2C)CC1(C)O (configuration not stated) | -3.07% (inactive)
COc1cc(C(=O)N[C@@H](C)C(=O)NCc2ccco2)cc(OC)c1OC | 5.84% (inactive)
O=C(Cn1nnc(-c2ccccc2)n1)N/N=C/c1ccc(-c2ccc(Cl)cc2)o1 | 8.21% (inactive)
COc1ccc2cc(CCl)c(Cl)nc2c1 | 2.67% (inactive)
